Holding throughout (test): NCI-60 one-dose screen, 48 h (100 = growth as untreated, 0 = no growth, -100 = all killed)
Common to all, as to conditions: 10 µM unless noted

Experiment [1] concerns T-47D breast.
Experiment [2] deals with BT-549 breast.
The subject of experiment [3] is MDA-MB-435 melanoma.
For experiment [4], the system named is SW-620 colon.
Experiment [5] has as its system MCF7 breast.
The test system of experiment [6] is HCT-116 colon.
Experiment [7] deals with HCC-2998 colon.
Experiment [8] has as its system KM12 colon.

About 83,000 compounds went through this panel and 20% of them were active in at least one assay; those are over-represented in the sample as a whole.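 Single-dose data. Exposure time 48 hours. Values below 10 considered active.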 A number with no mark means an inactive call. Active and inactive are the calls of the source.

With `O=C(Nc1nc(-c2ccccc2Cl)cs1)c1cc(-c2ccccc2)nc2ccc(Cl)cc12`, the growth in experiment [1] was 74.1%; in experiment [2] it was 11.8%; in experiment [3], 8.05% (active); in experiment [4], 29.4%; in experiment [5], 25.8%; in experiment [6] it was 4.98% (active). For the same molecule, the growth in experiment [7] is 95.5%; in experiment [8] it was 84.2%.

For `O=C(Nc1nc2ccc(C(=O)N3CCN(c4ccc(Cl)c(Cl)c4)CC3)cc2s1)c1ccc(NCCc2ccccc2)c([N+](=O)[O-])c1`, the growth in experiment [1] is 84.4%; in experiment [2] it was 108%; in experiment [3], 111%; in experiment [4] it was 103%; in experiment [5], 96.7%; in experiment [6], 95%. Further, the growth in experiment [7] is 105%; in experiment [8], 107%.

For the molecule `Cc1ccc(C2C3CC4CCCCC4N3[C@@]3(C(=O)Nc4cc(Cl)ccc43)C2C(=O)c2nc3ccccc3[nH]2)cc1` (stereo partly drawn), the growth in experiment [1] is 27.4%; in experiment [2] it was 52.8%; in experiment [3], 26.5%; in experiment [4] it was 29.8%; in experiment [5], 13.8%; in experiment [6] it was 19.5%. Also, the results for the growth in experiment [7] and in experiment [8] were 38.4% and 38%, respectively.

Consider `CCCCCCCCOc1ccc(/C=N/Nc2cc(C)nc3ccc(Cl)cc23)cc1`, for which the growth in experiment [1] was 56%; in experiment [2], 111%; in experiment [3] it was -19.8% (active); in experiment [4], -70.4% (active); in experiment [5] it was -69.7% (active); in experiment [6] it was -69.9% (active). In addition, the growth in experiment [7] was -58.6% (active); in experiment [8] it was -72.9% (active).

Take `O=C(CN1CCOCC1)Nc1ccc2ncnc(Nc3ccc(OCc4cccc(F)c4)c(Cl)c3)c2c1`: the growth in experiment [1] was 18.5%; in experiment [2] it was 70.8%; in experiment [3], 72.1%; in experiment [4] it was 109%; in experiment [5], 54.7%; in experiment [6] it was 64.5%. Further, the growth is 88.6% in experiment [7] and 83.2% in experiment [8].

In the case of `Fc1ccccc1CSc1ncnc2nc[nH]c12`, the growth in experiment [1] was 97.7%; in experiment [2], 137%; in experiment [3], 109%; in experiment [4], 96%; in experiment [5], 96.9%; in experiment [6], 97.6%. Also, the growth in experiment [7] was 111%; in experiment [8], 112%.

Consider `COc1ccc(/C(=C\c2ccccc2)C(=O)O)cc1OC`, for which the growth is 85.7% in experiment [1]; 102% in experiment [2]; 106% in experiment [3]; 97.4% in experiment [4]; 93.7% in experiment [5]; 102% in experiment [6]. Moreover, the growth in experiment [7] and in experiment [8] was 103% throughout.

For `O=C1NC(=O)C(=Cc2cn(Cc3ccccn3)c3ccccc23)C(=O)N1`, the growth in experiment [1] was 100%; in experiment [2] it was 98.8%; in experiment [3] it was 101%; in experiment [4] it was 105%; in experiment [5], 87.6%; in experiment [6], 100%. For the same molecule, the figures for the growth in experiment [7] and in experiment [8] were 105% and 106%, respectively.

With `CC(O)/C=C/C=C/C(O)CC/C=C/C(=O)NCC(C)(C)O` (stereo not drawn), the growth in experiment [1] is 86.2%; in experiment [2], 109%; in experiment [3], 110%; in experiment [4] it was 118%; in experiment [5], 78.2%; in experiment [6] it was 93.5%. In addition, the growth in experiment [7] was 90.6%; in experiment [8] it was 102%.

As to `O=S(=O)(NCCNc1nccc(-c2c(-c3ccc(F)c(O)c3)nc3sccn23)n1)c1ccccc1`, the growth is 68.8% in experiment [1]; 114% in experiment [2]; 34.1% in experiment [3]; 70.4% in experiment [4]; 76.1% in experiment [5]; 34.3% in experiment [6]. The growth is 95% in experiment [7] and 71.2% in experiment [8].

In the case of `O=C1NC(=S)NC(=O)C1=Cc1cn(Cc2ccccn2)c2ccccc12`, the growth is 89.8% in experiment [1]; 66.8% in experiment [2]; 21.3% in experiment [3]; 48.3% in experiment [4]; 34.6% in experiment [5]; 2.36% (active) in experiment [6]. Besides, the growth in experiment [7] was 54.2%; in experiment [8] it was 57.2%.

For the molecule `O=C(Nc1ccc(Nc2ncccn2)cc1)NC1C=c2ccccc2=CC1` (stereo not drawn), the growth in experiment [1] was 100%; in experiment [2], 102%; in experiment [3], 113%; in experiment [4] it was 106%; in experiment [5] it was 97.9%; in experiment [6], 111%. Moreover, the growth was 106% in experiment [7] and 108% in experiment [8].

On to `Cc1ccc(C(c2c(O)c3cc(Br)ccc3[nH]c2=O)c2c(O)c3cc(Br)ccc3[nH]c2=O)cc1`, for which the growth is 71.6% in experiment [1]; 87.4% in experiment [2]; 86.3% in experiment [3]; 102% in experiment [4]; 80.2% in experiment [5]; 82.4% in experiment [6]. Also, the growth was 94.4% in experiment [7] and 88.2% in experiment [8].

With `CCCCOc1ccc(/C=N/Nc2cc(C)nc3ccc(Cl)cc23)cc1`, the growth in experiment [1] is 21.5%; in experiment [2], 96.6%; in experiment [3], -85.2% (active); in experiment [4] it was -58.3% (active); in experiment [5], -70.8% (active); in experiment [6], -68% (active). Moreover, the growth in experiment [7] was -71.1% (active); in experiment [8], -76.6% (active).

Regarding `S=c1[nH]cccc1-c1nnc2n1Nc1nc3ccc(Cl)cc3cc1CS2`, the growth in experiment [1] was 89.5%; in experiment [2], 96.3%; in experiment [3] it was 103%; in experiment [4], 98.8%; in experiment [5], 86.5%; in experiment [6] it was 86.6%. Besides, the growth in experiment [7] is 106%; in experiment [8], 104%.

Regarding `Cc1nc2sc(C(=O)Nc3ccccc3)c(N)c2cc1C(=O)c1ccc(C(F)(F)F)cc1`, the growth is 97.2% in experiment [1]; 100% in experiment [2]; 94.1% in experiment [3]; 99.5% in experiment [4]; 90.7% in experiment [5]; 76.8% in experiment [6]. Also, the values for the growth in experiment [7] and in experiment [8] were 104% and 108%, respectively.

These data come from PubChem BioAssay (NCI).
